Source: PubChem
The full list was thinned out, with hits kept by preference.
DUX4 inh = blocks DUX4-driven transcriptional activation; 293T-iDUX4 ZSCAN4-Gaussia luciferase reporter, 24 h; hits give low values; activity change, negative = inhibition, % (test concentration not listed); hit rate 0.8% among 37,000; AID 1224904;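 active = mean inhibition of at least 10% in the main channel, exceeding the control channel by a set limit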
Numbers stand for hits; n = inactive.

SMILES	DUX4 inh
C[C@@H]1CN([C@H](C)CO)C(=O)c2ccccc2-c2ccccc2CO[C@@H]1CN(C)Cc1ccc2c(c1)OCO2	n
CC(C)CC#Cc1ccc([C@H]2[C@@H](CO)N3C(=O)CN(C(=O)Cc4ccccc4)C[C@H]23)cc1	n
COc1ccc2c3c([nH]c2c1)[C@H](CO)N(C(=O)NC(C)C)CC31CCN(C(=O)c2ccccn2)CC1	n
O=C(Cc1ccccc1)N1CC(=O)N2[C@H](C1)[C@@H](c1ccc(C#CCc3ccccc3)cc1)[C@@H]2CO	-33.8
O=C(C[C@@H]1CC[C@@H]2NC[C@H](O)COC[C@H]2O1)Nc1ccc(-c2ccccc2)cc1	n
O=C(c1ccccc1)N1CC[C@@H]2[C@@H](CO)Nc3ccc(C#Cc4cccc(F)c4)cc3[C@@H]21	-43
O=C(Cc1ccccn1)N1CC2(C1)[C@@H](c1ccccc1)[C@@H](CO)N2C(=O)c1ccccc1	n
O=C(CN1CCOCC1)N1CCCCN2[C@H](CO)[C@@H](c3ccc(C#Cc4ccccc4F)cc3)[C@H]2C1	n
O=C(c1cccnc1)N1CC[C@@H]2[C@H]1c1cc(C#Cc3cccnc3)ccc1N[C@@H]2CO	-18
CCCN1[C@H](C(=O)NCCc2cn(C)cn2)[C@@H](CO)[C@@H]2Cn3c(ccc(-c4ccccc4)c3=O)[C@@H]21	n
O=C(C[C@H]1CC[C@@H]2[C@H](COC[C@@H](O)CN2CC2CCCCC2)O1)NCc1ccc(Cl)cc1	n
CN(C)C(=O)c1cccc(-c2ccc3c(c2)[C@@H]2[C@@H](CCN2S(=O)(=O)c2cn(C)cn2)[C@H](CO)N3)c1	n
O=C(c1cccc(F)c1)N1CC[C@@H]2[C@H]1c1cc(-c3cccc(F)c3)ccc1N[C@@H]2CO	n
CO[C@@H]1CN(C)C(=O)c2ccc(NS(C)(=O)=O)cc2OC[C@@H](C)NC[C@@H]1C	n
Cc1ccccc1-c1ccc([C@H]2[C@@H](CO)N3CCCCN(C(=O)NC4CCCC4)C[C@@H]23)cc1	n
COc1ccccc1CNC(=O)C[C@@H]1C[C@H]2c3cc(NC(=O)Nc4ccccc4F)ccc3O[C@H]2[C@H](CO)O1	n
O=C(C[C@@H]1C[C@H]2c3cc(NC(=O)Nc4ccccc4F)ccc3O[C@H]2[C@H](CO)O1)NCc1cc(F)ccc1F	-52.4
O=C(c1cccc(F)c1)N1CC[C@@H]2[C@H](CO)Nc3ccc(C#CC4CC4)cc3[C@@H]21	n
CCCC(=O)Nc1ccc2c(c1)OC[C@@H](C)N(S(=O)(=O)c1cn(C)cn1)C[C@H](C)[C@H](OC)CN(C)C2=O	n
CO[C@@H]1CN(C)C(=O)c2ccc(NS(=O)(=O)c3cccc(Cl)c3)cc2OC[C@@H](C)N(C(=O)Cc2cccnc2)C[C@H]1C	n
CCC(=O)N(CC)C[C@@H]1[C@@H](c2ccc(-c3cccnc3)cc2)[C@H](CO)N1C(C)=O	n
COc1cccc(NC(=O)N2C[C@@H](O)COC[C@H]3O[C@H](CC(=O)NC4CCCC4)CC[C@@H]32)c1	n
O=C(C[C@@H]1CC[C@H]2[C@@H](COC[C@H](O)CN2C(=O)c2ccc(F)cc2)O1)Nc1ccc(-c2ccccc2)cc1	n
CS(=O)(=O)N1[C@H](C#N)[C@@H](c2ccc(/C=C/c3ccccc3)cc2)[C@H]1CO	n
COc1ccc2c3c(n(C)c2c1)[C@@H](CO)N(C(=O)Cc1ccccc1)CC31CCN(C)CC1	n
SMILES	DUX4 inh
N#Cc1cccc(-c2ccc(C3[C@@H]4CN(C(=O)c5cccnc5)C[C@H]3N4)cc2)c1 (stereo partly drawn)	n
O=C(C1CCCC1)N1CC2(C1)[C@H](c1ccccc1)[C@@H](CO)N2Cc1ccccc1F	-44.7
CCCC(=O)N1CC2(C1)CN(C(=O)CC)[C@@H](CO)c1c2c2ccc(OC)cc2n1C	n
O=C(Nc1ccccc1F)N1CCCCN2[C@@H](CO)[C@H](c3ccc(C#Cc4cccnc4)cc3)[C@@H]2C1	n
Cc1cc(C(=O)Nc2ccc3c(c2)C(=O)N(C)[C@H]2CC[C@H](CC(=O)NC4CCCC4)O[C@H]2CO3)no1	n
C[C@H](CO)N1C[C@H](C)[C@@H](CN(C)C)OCc2ccccc2-c2c(n(C)c3ccccc23)C1=O	n
CCCC(=O)N1CCC2(CC1)CN(Cc1ccc(Cl)cc1)[C@H](CO)c1[nH]c3cc(OC)ccc3c12	-63
C[C@@H]1CN([C@H](C)CO)C(=O)c2c(c3ccccc3n2C)-c2ccccc2CO[C@H]1CN(C)Cc1cccc(O)c1	n
O=C(c1ccccc1F)N1CC[C@@H]2[C@@H](CO)Nc3ccc(C#Cc4ccccc4F)cc3[C@@H]21	n
O=C(C[C@H]1C[C@@H]2c3cc(NC(=O)C4CCOCC4)ccc3O[C@@H]2[C@H](CO)O1)NCC(F)(F)F	n
OC[C@@H]1[C@H](c2ccc(C#Cc3ccccc3F)cc2)[C@@H]2CN(Cc3cncnc3)CCCCN12	n
C[C@H]1CN([C@@H](C)CO)C(=O)c2c(c3ccccc3n2C)-c2ccccc2CO[C@@H]1CN(C)Cc1ccccc1C(F)(F)F	-30
C[C@H](CO)N1C[C@H](C)[C@H](CN(C)Cc2ccc(-c3ccccc3)cc2)OCc2ccccc2-c2ccccc2C1=O	n
CC[C@@H]1C/C=C\C[C@H](c2ccc(OC)cc2OC)NC(=O)[C@@H](C)CC(=O)N1	n
C[C@@H]1CN([C@@H](C)CO)C(=O)c2ccccc2-c2ccccc2CO[C@@H]1CN(C)Cc1ccc(-c2ccccc2)cc1	-29.3
COc1ccc2c3c([nH]c2c1)[C@@H](CO)N(Cc1ccncc1)CC31CN(C(=O)c2cccnc2)C1	n
C[C@@H]1CN([C@@H](C)CO)C(=O)c2ccccc2-c2ccccc2CO[C@@H]1CN(C)Cc1ccc(C(F)(F)F)cc1	n
C[C@@H]1CN([C@@H](C)CO)C(=O)c2ccccc2-c2ccccc2CO[C@H]1CN(C)Cc1cccc(C(=O)O)c1	n
COc1cccc(NC(=O)N2CC(=O)N3[C@H](CO)[C@@H](c4ccc(C#CC5CCCCC5)cc4)[C@H]3C2)c1	n
Cc1ccccc1-c1ccc(C2[C@H]3CNC[C@@H]2N3Cc2ccccn2)cc1 (stereo partly drawn)	n
C[C@@H]1CN([C@H](C)CO)C(=O)c2ccccc2-c2ccccc2CO[C@@H]1CN(C)Cc1ccc(Cl)c(Cl)c1	-52
CCC(=O)N1CC2(C1)CN(Cc1ccc(OC)cc1)[C@H](CO)c1[nH]c3cc(OC)ccc3c12	n
N#Cc1ccc(-c2ccc([C@@H]3[C@H](CO)N4C(=O)CN(C(=O)Cc5ccccc5)C[C@@H]34)cc2)cc1	n
Cc1ccc(S(=O)(=O)N2C[C@@H](O)COC[C@@H]3O[C@H](CC(=O)N[C@H]4CCN(Cc5ccccc5)C4)CC[C@H]32)cc1	n
O=C(c1ccc2c(c1)OCO2)N1CC[C@@H]2[C@H](CO)Nc3ccc(C#Cc4ccccc4)cc3[C@@H]21	-54
COc1ccccc1-c1ccc2n(c1=O)C[C@@H]1[C@@H](CO)[C@H](C(=O)Nc3nccs3)N(C)[C@H]21	n
C[C@@H]1CN([C@@H](C)CO)C(=O)Cc2cc(NC(=O)Nc3cccc4ccccc34)ccc2O[C@H]1CN(C)Cc1ccc(C(=O)O)cc1	n
COc1ccccc1CN(C)C[C@@H]1OCc2ccccc2-c2c(n(C)c3ccccc23)C(=O)N([C@@H](C)CO)C[C@@H]1C	-31.5
O=C(c1ccccc1)N1CC[C@@H]2[C@H]1c1cc(C#Cc3cccc(F)c3)ccc1N[C@@H]2CO	n
O=C(C1CCCC1)N1CC2(C1)[C@@H](c1ccccc1)[C@H](CO)N2C(=O)NC1CCCC1	n
